Only some compounds are listed: those with a hit (about 2.4% of all), similar ones and a draw of the others.
C diff HTS: blocks growth of Clostridium difficile | 0.25% of 86,000 active | growth activity, negative = inhibition, % at 16 µg/mL (by protocol) | AID 1259249 | Clostridium difficile clinical isolate growth, OD600, 24 h; active compounds read low;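 active = mean growth activity at or below -80% and every replicate also at or below -80%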;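 also: 0% = DMSO wells and -100% = levofloxacin 16 µg/mL wells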
Pf Dd2 inh: inhibitors of Plasmodium falciparum Dd2 growth. P. falciparum Dd2 growth, SYBR Green, 72 h; active compounds read low. activity change, % at 10 µM. 2.3% of 94,000 active; in the data active = activity change below about -80%
The depositor's hits bear a star; u = inconclusive; x = no result shown.

SMILES	C diff HTS	Pf Dd2 inh
Cc1noc(C)c1S(=O)(=O)N(C)C[C@@H]1OCCCC[C@H](C)Oc2ccc(NC(=O)Nc3cccc4ccccc34)cc2C(=O)N([C@H](C)CO)C[C@H]1C	-3	-79
COc1cccc(-c2ccc3c(c2)[C@H]2[C@H](CCN2Cc2ccccc2OC)[C@H](CO)N3)c1	-91*	-76
C[C@@H]1CN([C@H](C)CO)C(=O)c2cccc(NC(=O)c3cnccn3)c2O[C@@H]1CN(C)Cc1ccc(C(=O)O)cc1	1	4
C[C@H]1CN([C@@H](C)CO)C(=O)c2cccc(NC(=O)Nc3ccc(F)cc3)c2O[C@H]1CN(C)Cc1ccc(C(=O)Nc2ccccc2N)cc1	13	-71
Cc1noc(C)c1NC(=O)N(C)C[C@H]1Oc2ccc(NC(=O)C3CC3)cc2CC(=O)N([C@H](C)CO)C[C@@H]1C	-5	1
COc1ccc(NC(=O)N2C[C@@H]3N[C@H](C2)C3c2ccc(-c3cccc(F)c3)cc2)cc1 (stereo not given in full)	3	-33
C[C@@H]1CN([C@H](C)CO)C(=O)c2cc(NS(=O)(=O)c3cccs3)ccc2O[C@@H](C)CCCCO[C@H]1CN(C)C(=O)Nc1ccc(F)cc1	10	-68
C[C@@H]1CN([C@H](C)CO)S(=O)(=O)c2ccc(/C=C/c3ccccc3)cc2O[C@@H]1CN(C)C(=O)Nc1cc(F)ccc1F	1	-64
C[C@@H]1CCCCO[C@H](CN(C)CC2CC2)[C@H](C)CN([C@H](C)CO)C(=O)c2cc(NC(=O)C3CCCCC3)ccc2O1	x	-83*
COc1cccc(NC(=O)N(C)C[C@H]2Oc3cc(C#Cc4ccccc4)ccc3S(=O)(=O)N([C@@H](C)CO)C[C@H]2C)c1	-2	u
COc1ccc(NC(=O)N(C)C[C@@H]2OCCCC[C@H](C)Oc3ccc(NC(=O)c4ccccc4)cc3C(=O)N([C@@H](C)CO)C[C@@H]2C)cc1	-3	-84*
COc1cccc(C#Cc2cnc3c(c2)C(=O)N([C@@H](C)CO)C[C@H](C)[C@@H](CN(C)C(=O)C2CCCCC2)O3)c1	24	-86*
C[C@@H]1CN([C@@H](C)CO)C(=O)c2c(c3ccccc3n2C)-c2ccccc2CO[C@@H]1CN(C)Cc1cccc(C(F)(F)F)c1	23	-90*
CC(C)C[C@@H]1NC(=O)[C@@H]2C[C@H](C(=O)NCc3ccc(F)cc3)[C@H](c3ccc(O)cc3)N2C1=O	0	x
C[C@H](CO)N1C[C@H](C)[C@H](CN(C)S(=O)(=O)c2ccc(F)cc2)Oc2ccc(NC(=O)CCC(F)(F)F)cc2C1=O	-14	23
C[C@H]1CCCCO[C@@H](CN(C)Cc2ccc3c(c2)OCO3)[C@@H](C)CN([C@@H](C)CO)C(=O)c2cc(NC(=O)Nc3ccc(C(F)(F)F)cc3)ccc2O1	-19	-89*
Cc1ccc(S(=O)(=O)N(C)C[C@H]2OCCCC[C@@H](C)Oc3ccc(NC(=O)Nc4ccc(F)cc4)cc3C(=O)N([C@H](C)CO)C[C@H]2C)cc1	x	-80
COc1ccc(S(=O)(=O)N(C)C[C@H]2OCCCC[C@@H](C)Oc3ccc(NC(=O)Nc4ccc(C(F)(F)F)cc4)cc3C(=O)N([C@H](C)CO)C[C@@H]2C)cc1	3	-79
C[C@H]1CN([C@@H](C)CO)C(=O)c2cc(/C=C/c3ccccc3)cnc2O[C@@H]1CN(C)C(=O)C1CC1	x	-36
COc1ccc(NC(=O)N(C)C[C@@H]2Oc3c(NS(=O)(=O)c4ccc(F)cc4)cccc3C(=O)N([C@H](C)CO)C[C@@H]2C)cc1	17	-64
COc1cccc(NC(=O)N(C)C[C@H]2Oc3cc(C#Cc4ccccc4)ccc3S(=O)(=O)N([C@H](C)CO)C[C@@H]2C)c1	1	-84*
C[C@@H]1CN([C@@H](C)CO)C(=O)c2cccc(NS(=O)(=O)c3ccc(Cl)cc3)c2O[C@H]1CN(C)Cc1ccc(C(=O)Nc2ccccc2N)cc1	2	-79
COc1ccc(S(=O)(=O)Nc2ccc3c(c2)C(=O)N([C@@H](C)CO)C[C@H](C)[C@H](CN(C)Cc2ccc(Cl)c(Cl)c2)OCCCC[C@@H](C)O3)cc1	x	-61
O=C(CN1CCOCC1)NCC[C@H]1CC[C@H](NC(=O)Nc2ccc(C(F)(F)F)cc2)[C@H](CO)O1	x	8
COc1ccc2c3c([nH]c2c1)[C@@H](CO)N(C(=O)Nc1ccc(F)cc1)CC31CN(C(=O)Cc2ccccc2)C1	2	-10
Cc1noc(C)c1S(=O)(=O)Nc1ccc2c(c1)C(=O)N([C@H](C)CO)C[C@@H](C)[C@@H](CN(C)Cc1ccncc1)OCCCC[C@H](C)O2	-2	-10
C[C@H]1CN([C@@H](C)CO)C(=O)c2c(c3ccccc3n2C)-c2ccccc2CO[C@@H]1CN(C)S(=O)(=O)c1cccc(F)c1	4	-88*
C[C@H](CO)N1C[C@H](C)[C@@H](CN(C)Cc2ccc(C(=O)Nc3ccccc3N)cc2)Oc2ccc(NC(=O)Nc3ccc(F)cc3)cc2C1=O	7	u

Screens as filed in PubChem BioAssay.
